Data taken from PubChem BioAssay (EPA / NIEHS).
Several values for one entry are separate records, joined by “and”; a condition that tells them apart may be missing. Equal entries are not always repeated. Some structures have more than one record in an assay (separate samples or runs), and their calls can disagree. Activity calls are given as the source filed them. The calls were made as follows: active = hit-call score of the fitted dose curve at least 0.9, where 1 is the maximum; inactive = score below 0.9.

Key:
[1] = APR_HepG2_CellCycleArrest_1hr: Apredica 1-hour HepG2 Assay for Cell Cycle Arrest (AID 2282666); details: high-content imaging, actives raise or lower the signal
Outline: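 HepG2 cells exposed for 1 h to 0.39–200 uM compound (0.5% DMSO). Fixed, Hoechst-stained nuclei imaged by ArrayScan; DNA content quantified by Cell Cycle analysis; bidirectional fit against DMSO.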

[2] = APR_HepG2_CellLoss_1hr: Apredica 1-hour HepG2 Assay for Cell Loss (AID 2282668); details: high-content imaging;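 also: curves fitted both ways against DMSO so gain or loss of cells counts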
Outline: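 HepG2 cells were treated for 1 h with compound at 0.39–200 uM, in duplicate, in 0.5% DMSO. After formaldehyde fixation, Hoechst 33342-stained nuclei were imaged on an ArrayScan to count cells. Data were fitted bidirectionally versus DMSO.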

[3] = APR_HepG2_MicrotubuleCSK_1hr: Apredica 1-hour HepG2 Assay for Microtubule CSK Stabilty (AID 2282669); details: HepG2 microtubule cytoskeleton imaging, actives raise or lower the signal
Outline: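 HepG2 cells exposed 1 h to 0.39–200 uM compound (0.5% DMSO, duplicates), then formaldehyde-fixed, permeabilized and immunostained for alpha-tubulin with Hoechst nuclei. Imaged by ArrayScan high-content analysis; bidirectional fit versus DMSO.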

[4] = APR_HepG2_NuclearSize_1hr: Apredica 1-hour HepG2 Assay for Nuclear Size (AID 2282670); details: high-content imaging, actives raise or lower the signal
Outline: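 HepG2 cells dosed 1 hr with 0.39–200 uM compound (0.5% DMSO), formaldehyde-fixed, Hoechst 33342-stained and imaged at 20x; nuclear diameter from nuclear stain, fitted bidirectionally against DMSO.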

[5] = APR_HepG2_P-H2AX_1hr: Apredica 1-hour HepG2 Assay for H2AX Phosphorylation (AID 2282673); details: high-content imaging, actives raise or lower the signal
Outline: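 HepG2 dosed 1 hr at 0.39-200 uM (0.5% DMSO final), duplicate. Fixed in 3.7% formaldehyde, Triton permeabilized, immunostained for phospho-histone H2A.x (1:200) with Hoechst 33342; ArrayScan 20x imaging, bidirectional fit vs DMSO.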

[6] = APR_HepG2_MitoMembPot_1hr: Apredica 1-hour HepG2 Assay for Mitochondrial Membrane Potential (AID 2282675); details: imaging, actives raise or lower the signal
Outline: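 HepG2 cells dosed 1 hour with 0.39–200 uM compound in duplicate, 0.5% DMSO final. MitoTracker Red CMXRos (250 nM, 30 min) loaded before formaldehyde fixation; fluorescence quantified by high-content imaging, bidirectional fitting versus DMSO.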

[7] = APR_HepG2_CellCycleArrest_24hr: Apredica 24-hour HepG2 Assay for Cell Cycle Arrest (AID 2282905); details: imaging, actives raise or lower the signal;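 also: cell cycle arrest scored as ratio of 2N to 4N nuclear DNA content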
Outline: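 Cell cycle arrest is scored from nuclear DNA content measured by high-content imaging of Hoechst 33342-stained HepG2 cells following 24-hour treatment at ten concentrations up to 200 uM, with DMSO as baseline.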

[8] = APR_HepG2_StressKinase_1hr: Apredica 1-hour HepG2 Assay for Stress Kinase (AID 2282906); details: HepG2 stress kinase (phospho-c-Jun) imaging, actives raise or lower the signal
Outline: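 HepG2 cells dosed 0.39-200 uM (0.5% DMSO) for 1 h, then formaldehyde-fixed. Stress kinase read by phospho-c-Jun immunofluorescence using high-content imaging; bidirectional fit vs DMSO.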

[9] = APR_HepG2_MitoticArrest_1hr: Apredica 1-hour HepG2 Assay for Mitotic Arrest (AID 2282672); details: high-content imaging, actives raise or lower the signal
Outline: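 HepG2 cells exposed 1 hr to compounds at 0.39–200 uM (0.5% v/v DMSO final), then fixed in 3.7% formaldehyde and immunostained for phospho-histone H3 with Hoechst 33342. Mitotic arrest scored by automated fluorescence imaging, fitted bidirectionally versus DMSO.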

[10] = APR_HepG2_MitoMass_1hr: Apredica 1-hour HepG2 Assay for Mitochondrial Mass (AID 2282674); details: high-content imaging, actives raise or lower the signal
Outline: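 HepG2 cells dosed 1 hr with 0.39-200 uM compound (0.5% DMSO), duplicate wells. Mitochondria stained with 250 nM MitoTracker Red CMXRos for 30 min before formaldehyde fixation, imaged at 20x by ArrayScan; bidirectional fit versus DMSO.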

Measured: AC50

CCOC(=O)[C@H](C)Oc1ccc(Oc2nc3ccc(Cl)cc3o2)cc1
not listed: [9] | [10]
inactive: all other assays above

CCC(C)OC(=O)N1CCCCC1CCO (configuration not stated)
not listed: [1]
inactive: all other assays above

CCCCOCCOCCOCc1cc2c(cc1CCC)OCO2
not listed: [1] | [9] | [10]
inactive: all other assays above

CC(C)(C)[C@@H](O)[C@@H](Cc1ccc(Cl)cc1)n1cncn1
not listed: [1]
inactive: all other assays above

CCNc1nc(N)nc(Cl)n1
not listed: [1] | [10]
inactive: all other assays above

COC(=O)c1ccccc1S(=O)(=O)NC(=O)Nc1nc(OC(F)F)cc(OC(F)F)n1
not listed: [1] | [9]
inactive: all other assays above

O=C(O)C1(C(=O)Nc2ccc(Cl)cc2Cl)CC1
not listed: [1] | [9] | [10]
inactive: all other assays above

CCCOC(=O)c1ccc(C(=O)OCCC)nc1
not listed: [9] | [10]
inactive: all other assays above

CCN(CC)C(=O)c1cccc(C)c1
not listed: [1] | [10]
inactive: all other assays above

CCCOC(=O)NCCCN(C)C
not listed: [1] | [9] | [10]
inactive: all other assays above

CCSC(=O)N(CC(C)C)CC(C)C
not listed: [1] | [9]
inactive: all other assays above

COC(=O)c1ccccc1C(=O)O
not listed: [1]
inactive: all other assays above

CCOC(=O)NCCOc1ccc(Oc2ccccc2)cc1
not listed: [1] | [10]
inactive: all other assays above

CSC(=O)c1cccc2nnsc12
not listed: [1] | [9] | [10]
inactive: all other assays above

CCCCC(CC)CN1C(=O)C2C3C=CC(C3)C2C1=O (configuration not stated)
not listed: [1] | [9]
inactive: all other assays above

COC(=O)c1ccc(CNS(C)(=O)=O)cc1S(=O)(=O)NC(=O)Nc1nc(OC)cc(OC)n1
not listed: [1] | [9]
inactive: all other assays above

C#CCOC(=O)[C@@H](C)Oc1ccc(Oc2ncc(Cl)cc2F)cc1
not listed: [9] | [10]
inactive: all other assays above

S=C(S)NCCNC(=S)S.[Mn+2].[S-]C([S-])=NCCN=C([S-])[S-].[Zn+2]
inactive: [2] | [3] | [4] | [9] | [5] | [6] | [7] | [8]
active: [7] 50.8 µM and 53.7 µM

CCOC(=O)C(C)Oc1ccc(Oc2nc3ccc(Cl)cc3o2)cc1 (configuration not stated)
not listed: [1] | [9] | [10]
inactive: all other assays above

CCN(Cc1c(F)cccc1Cl)c1c([N+](=O)[O-])cc(C(F)(F)F)cc1[N+](=O)[O-]
not listed: [9] | [10]
inactive: all other assays above

Oc1ccc(C(c2ccc(O)cc2)C(Cl)(Cl)Cl)cc1
active: [6] 87 µM | [8] 94.2 µM
inactive: [2] | [3] | [4] | [5] | [7]

CCCCOC(=O)[C@@H](C)Oc1ccc(Oc2ccc(C(F)(F)F)cn2)cc1
not listed: [10]
inactive: all other assays above

CCCN(CCC)c1c([N+](=O)[O-])cc(C(F)(F)F)c(N)c1[N+](=O)[O-]
active: [5] 109 µM | [8] 75.8 µM
inactive: [2] | [3] | [4] | [6] | [7]

c1ccc2[nH]c(-c3cscn3)nc2c1
not listed: [9] | [10]
inactive: all other assays above

COC(=O)c1c(Cl)nn(C)c1S(=O)(=O)NC(=O)Nc1nc(OC)cc(OC)n1
not listed: [1] | [10]
inactive: all other assays above

CC(C)(c1ccc(O)cc1)c1ccc(O)cc1
not listed: [1] | [9] | [10]
inactive: all other assays above

c1ccc(Nc2ccccc2)cc1
not listed: [1] | [9]
inactive: all other assays above

CCCCCCC(C)OC(=O)COc1nc(F)c(Cl)c(N)c1Cl (configuration not stated)
active: [2] 113 µM | [5] 100 µM
not listed: [9] | [10]
inactive: all other assays above

CC1(C)C(C=C(Cl)Cl)C1C(=O)OCc1cccc(Oc2ccccc2)c1 (configuration not stated)
not listed: [9]
inactive: all other assays above

COc1nc(C)nc(NC(=O)NS(=O)(=O)c2ccccc2OCCCl)n1
not listed: [9] | [10]
inactive: all other assays above

COC(=O)c1ccc(I)cc1S(=O)(=O)NC(=O)Nc1nc(C)nc(OC)n1
not listed: [1] | [9] | [10]
inactive: all other assays above

C=CCOC(Cn1ccnc1)c1ccc(Cl)cc1Cl (configuration not stated)
not listed: [1] | [9] | [10]
inactive: all other assays above

C#C[C@]1(O)CC[C@H]2[C@@H]3CCC4=CC(=O)CC[C@@H]4[C@H]3CC[C@@]21CC
inactive: [7]

N#CSCSc1nc2ccccc2s1
inactive: [2] | [3] | [4] | [6]
active: [5] 27.5 µM | [7] 29.6 µM | [8] 33.3 µM

O=C(O)c1ccccc1
inactive: [7]

CC(=O)[C@H]1CC[C@H]2[C@@H]3CCC4=CC(=O)CC[C@]4(C)[C@H]3CC[C@]12C
active: [7] 169 µM

CCCCOC(=O)C(C)Oc1ccc(Oc2ccc(C(F)(F)F)cn2)cc1 (configuration not stated)
not listed: [1] | [9] | [10]
inactive: all other assays above

O=C(c1ccccc1)C1CCCCC1
inactive: [7]

CCCCC(CC)COC(=O)c1ccccc1C(=O)O (configuration not stated)
not listed: [1] | [9] | [10]
inactive: all other assays above

N[C@@H](Cc1cc(I)c(Oc2ccc(O)c(I)c2)c(I)c1)C(=O)O
inactive: [7]

OB(O)O
not listed: [1] | [9] | [10]
inactive: all other assays above

O=C(Nc1ccc([N+](=O)[O-])cc1Cl)c1cc(Cl)ccc1O
active: [6] 1.94 µM | [7] 0.0918 µM | [8] 0.364 µM
inactive: [2] | [3] | [4] | [5]

C[C@]12CC[C@@H]3c4ccc(O)cc4C[C@@H](CCCCCCCCCS(=O)CCCC(F)(F)C(F)(F)F)[C@H]3[C@@H]1CC[C@@H]2O (some centres not stated)
inactive: [7]

CCOC(=O)c1ccc(O)cc1
inactive: [7]

Cc1nn(C)c(Oc2ccccc2)c1C=NOCc1ccc(C(=O)OC(C)(C)C)cc1
active: [7] 29.9 µM
not listed: [1] | [9] | [10]
inactive: all other assays above

COC(=O)CSc1cc(N=c2sc(=O)n3n2CCCC3)c(F)cc1Cl
not listed: [1] | [9] | [10]
inactive: all other assays above

COC(=O)c1cccc(C)c1S(=O)(=O)NC(=O)Nc1nc(OCC(F)(F)F)nc(N(C)C)n1
not listed: [1] | [9] | [10]
inactive: all other assays above

C[C@]12C[C@H](O)[C@H]3[C@@H](CCC4=CC(=O)CC[C@@]43C)[C@@H]1CC[C@@H]2C(=O)CO
active: [7] 114 µM

CCOC(=O)COc1cc(-n2ncc(C(F)(F)F)c(C)c2=O)c(F)cc1Cl
not listed: [1] | [9] | [10]
inactive: all other assays above

CCCCCOC(=O)COc1cc(N2C(=O)C3=C(CCCC3)C2=O)c(F)cc1Cl
active: [8] 87.4 µM
not listed: [1] | [9] | [10]
inactive: all other assays above

CC(C)CCCCCCc1ccc(O)cc1
active: [7] 96.8 µM

COCCO
not listed: [1] | [9] | [10]
inactive: all other assays above

CCCN(CCC)C(=O)SCC
not listed: [1] | [9] | [10]
inactive: all other assays above

CC(=O)S[C@@H]1CC2=CC(=O)CC[C@]2(C)[C@H]2CC[C@@]3(C)[C@@H](CC[C@@]34CCC(=O)O4)[C@H]12
active: [7] 37.4 µM

COc1c(Cl)ccc(Cl)c1C(=O)O
not listed: [1] | [9] | [10]
inactive: all other assays above

S=C([S-])NCCNC(=S)[S-].[Mn+2]
not listed: [1] | [9] | [10]
inactive: all other assays above

CCOC(=O)C(C)Oc1ccc(Oc2cnc3cc(Cl)ccc3n2)cc1 (configuration not stated)
not listed: [1] | [9] | [10]
inactive: all other assays above

CN(C)C(=O)Nc1ccc(Cl)c(Cl)c1
not listed: [1] | [9] | [10]
inactive: all other assays above

O=C(c1ccc(O)cc1O)c1ccc(O)cc1O
inactive: [7]

CCC(O)=C1C(=O)CC(C(=O)O)CC1=O (configuration not stated)
not listed: [1] | [9] | [10]
inactive: all other assays above
